Assay results reported in ChEMBL document CHEMBL4513216, “Probing the Open Global Health Chemical Diversity Library for Multistage-Active Starting Points for Next-Generation Antimalarials” (ACS Infect Dis, 2020).
The campaign covered roughly 69,000 compounds. About 8,600 (12%) showed an effect of 50% or more. The list comes from a sample in which strong results are over-represented; it also holds similar structures and randomly drawn compounds.

These compounds were tested on Plasmodium berghei (assay: Screen against P. berghei liver stage (PbLuc), transformed with Luciferase, at 10uM). Conditions: tested at 10 uM.
Type: functional, HepG2

SMILES | INHIBITION
CC(C)n1cc(C(=O)NCC(CO)Cc2cccs2)cn1 (stereo not drawn) | 5.78%
CNS(=O)(=O)CC(=O)N(Cc1ccsc1)c1ccccc1 | -2.69%
CN(C)c1cc(CNC(=O)Nc2nnc(C3CC3)s2)ccn1 | -27.8%
Cc1csc2cc(C(=O)NC3CC3)cnc12 | -82.4%
Cc1nc(CNCc2cccnc2Oc2ccc(C)c(F)c2F)c[nH]1 | 75.3%
c1cc(-c2noc(CN3CCc4c(ncn4C4CC4)C3)n2)cs1 | 31.1%
O=C(Nc1ccc(I)cc1C(=O)NCCN1CCOCC1)c1cccs1 | 25.4%
O=C(O)c1nnn(-c2ccc(F)c(F)c2)c1-c1ccncc1 | -6.32%
CN(Cc1nc(Cc2cccc(C(F)(F)F)c2)no1)C1CCOCC1 | 22.1%
Cc1ccc(F)c(NCc2ccc(C(=O)N(C)C)[nH]2)c1 | -17.9%
CCN(CC1CCOC1)C(=O)NCc1nnc2n1CCCCC2 (stereo not drawn) | 34.4%
CCN(CCC(=O)OC)S(=O)(=O)c1cnc2c(c1)c(C)nn2C | 35.1%
Cc1nn(C)cc1CN1CCCC(n2c(=O)oc3ccccc32)C1 (stereo not drawn) | 43.35%
Cc1ccccc1NC(=O)Nc1c[nH]c(=O)[nH]c1=O | 35.7%
Cc1nc(CNC(C)c2cccc(S(=O)(=O)N(C)C)c2)no1 (stereo not drawn) | 39.7%
Cc1ccc(C(=O)N2CCCC(c3cc(C(F)(F)F)[nH]n3)C2)o1 (stereo not drawn) | 54.4%
COc1ccc(OCc2cc(C(=O)N3CCC(O)CC3)n[nH]2)c(Cl)c1 | -3.75%
N#Cc1ccc(SCCC(=O)NC(N)=O)cc1 | -33.4%
N#CCCn1cnc2c(Br)cccc2c1=O | 33.6%
O=C(c1cc(C2CC2)no1)N1C[C@@H]2CC[C@H]1CN(Cc1ccccn1)C2 | 5.87%
CC(C)(C)c1nc2cc(NC(=O)Cn3ccc(=O)[nH]c3=O)ccc2o1 | 20%
CCn1nc2c(cc1=O)CN(Cc1nc3ccccc3o1)CC2 | 8.24%
N#Cc1cnc(N2Cc3cnn(Cc4ccc(F)cc4)c3C2)nc1N | 61.2%

SMILES | INHIBITION
Cc1ccc(C(=O)N2CCc3ncc(Cn4cccn4)n3CC2)cn1 | 30.3%
Cc1ccsc1CN(CCN(C)C)Cc1ccccn1 | 35.1%
CC(NC(=O)c1cccs1)(C(N)=O)c1cccc(C(F)(F)F)c1 (stereo not drawn) | 62%
CC1CCN(C(=O)CSc2nc3c(cnn3CCO)c(=O)[nH]2)CC1 | 38.6%
Cc1cc2c(cc1CN1CCCCC1CCn1ccnc1C)OCO2 (stereo not drawn) | 13.7%
N#CC1COCCN1C(=O)c1ccc2[nH]ccc2c1 (stereo not drawn) | 19.7%
Cc1nn2c(-c3snnc3C)nnc2s1 | 61.8%
O=C1NC(c2cnc(C3CCC3)s2)Nc2ccccc21 (stereo not drawn) | -90.1%
O=C(NCc1cn2c(n1)SCC2)c1ccc(CN2CCCCC2)cc1 | 29.2%
COCCOc1cccc(CNCC2CN(C)CCO2)c1 (stereo not drawn) | 7.12%
CN(C)CCCNc1ncnc2cccc(F)c12 | 41.8%
CCN(Cc1ccc2c(c1)OCO2)c1ncc(S(N)(=O)=O)s1 | 27.5%
Cc1ccc2oc(C(=O)N3CCCC(n4ccnc4C)C3)cc2n1 (stereo not drawn) | 20.33%
O=C(O)c1c(-c2ccncc2)ncc2c1CCN(C1CCOC1)C2 (stereo not drawn) | -12.4%
O=C(NC1CC1)C1CCN(c2cccc(C(F)(F)F)n2)CC1 | 86.8%
CNC(=O)NC(=O)CCSc1ccccc1C | 29.8%
CN1CCCc2ccc(S(=O)(=O)NC(=O)C3CC=CC3)cc21 | 75.4%
CC(Cn1cnc2cn(C)nc2c1=O)Oc1cccnc1 (stereo not drawn) | 52.6%
O=C(c1cnoc1)N1CCC[C@]2(C[C@@H](Oc3ccccn3)CO2)C1 | -27.9%
O=C(NCC(O)(c1ccco1)C1CC1)c1ccccc1F (stereo not drawn) | 9.79%
COCCn1ccc(NCc2scnc2C)n1 | 17.7%
Cc1nc(-c2ccc(Cl)cc2)n(CC(=O)NC(C)C)c(=O)c1CCO | 61.4%
CC(C)[C@H]1COC(=O)N1CC(=O)N(C)CCCn1cccn1 | 42.1%

SMILES | INHIBITION
CCCN(Cc1cnc2ccccc2n1)Cc1ccccc1OC | 61.9%
CN(CCc1cccs1)C(=O)Nc1cnn(CC2CCCO2)c1 (stereo not drawn) | 6.33%
Cc1ccc(-c2nc(CCNC(=O)NC3CCC(O)CC3)co2)cc1 (stereo not drawn) | 68.8%
CNC(=O)c1cc2c(s1)CCN(C(=O)CCC1CCCN(C)C1)C2 (stereo not drawn) | 42.6%
O=C(c1ccco1)N1CCc2onc(Cn3cccn3)c2C1 | 21.5%
O=C(CN1CCCCCC1)N1CCc2nnc(C3CCCNC3)n2CC1 (stereo not drawn) | 30.4%
CO[C@H]1CN(Cc2ccc(F)cc2)CC[C@@]12CCCO2 | 25.6%
CCC1=N[C@@]2(CC[C@@H]3CN(Cc4ccccc4F)C[C@@H]32)C(=O)N1 | 10.5%
Cc1ccccc1CNC(=O)N1C[C@@H]2C[C@H](C(=O)N(C)C)[C@H](C1)O2 | 5.63%
c1cncc(N2CCOCC3(CCCN(c4nncs4)C3)C2)c1 (stereo not drawn) | 43.2%
Cc1nncn1CCN1C(=O)CC2(CCCC2)CC1=O | -23.3%
O=c1[nH]c2nc(NC3CC3)ncc2c(=O)n1-c1ccc(F)cc1 | 13.8%
COCc1cc(N2CCN(C3CCCCC3)CC2)n2nccc2n1 | -9.29%
CC1CCN(C(=O)[C@@H]2C[C@@H]3CCN(Cc4nccs4)C[C@H]3O2)CC1 | 53.9%
c1coc(CN2CCCC3(COCCN(Cc4c[nH]nn4)C3)C2)c1 (stereo not drawn) | 4.92%
CNC(=O)c1ccc(C2CN(C(=O)c3c[nH]nc3C)CCO2)nc1 (stereo not drawn) | -20.2%
CCc1cc(=O)[nH]c(-c2ccc(NCCC(C)O)nc2)n1 (stereo not drawn) | 36.9%
CCc1cc(C(=O)N2CCCn3nc(CCC(=O)O)cc3C2)cs1 | 22.8%
Cc1cccc(CN2CC[C@@H]3[C@@H]2CCN3Cc2cccs2)n1 | 33.1%
c1ccc2c(c1)CC(CNCc1ccncc1)(N1CCCCC1)C2 | 12.3%
CC(C)N1CCC2(C=C(C(=O)N(C)C)c3ccccc32)CC1 | -41.6%
CN(CC(F)(F)F)C(=O)c1ccc(F)c(NS(C)(=O)=O)c1 | -43.5%
CN(C)C(=O)[C@@H]1CC[C@@H]2[C@@H](CCN2Cc2nccs2)O1 | -22.1%

SMILES | INHIBITION
CCC(NC(=O)C1CCN(C(C)C)CC1)c1cn2cccnc2n1 (stereo not drawn) | 57.5%
Cc1ccccc1C1CCN(CCNC(=O)CS(C)(=O)=O)C1 (stereo not drawn) | 36.9%
Cc1ccc(Cl)cc1-n1nnnc1C1(N2CCCC2)CCCCC1 | 63.9%
COc1ccc(OC)c(CN2CCCCCC2c2cccs2)c1 (stereo not drawn) | 50.5%
CCCNC(=O)c1cc(C(C)C)nc(N2CCCCC2)n1 | 44.9%
Cc1cc(C)cc(CN2C[C@@H]3OCCN(CC(=O)N(C)C)[C@@H]3C2)c1 | 66.6%
Cc1cc(C(=O)N(C)Cc2cccs2)nc(N2CCCC2)n1 | -33.7%
O=c1cc(N2CCCCC2)cnn1CC(O)C(F)(F)F (stereo not drawn) | -29.1%
CN1CCCC(c2cncc(-c3cccc(C(F)(F)F)c3)n2)C1 (stereo not drawn) | 66.6%
c1nc(NCC2(N3CCOCC3)CCSC2)c2sccc2n1 (stereo not drawn) | 91.1%
c1cncc(COCC2CC[C@H]3[C@H](CCN3CC3CCOCC3)O2)c1 (stereo partly drawn) | 78.8%
COc1ccc(Br)cc1SCCS(C)(=O)=O | 29%
COCC(=O)N1CCCCC1c1nc(N(C)C)ncc1-c1cc(C)no1 (stereo not drawn) | 17.435%
CCCN1CCN(Cc2cccc(OC)c2)[C@H]2CS(=O)(=O)C[C@H]21 | 53.2%
CCN1CCC2(CC1)OCCN2C(=O)c1ccc(OC)c(Cl)c1 | 45%
Cc1noc(C)c1C(=O)N1CCC(c2cc3cnccc3[nH]2)CC1 | 13.335%
Cc1cc(C(=O)NCCCn2nccc2C2CC2)c(=O)[nH]c1C | 53.3%
COC[C@@]12CCO[C@@H]1CCN(Cc1sccc1C)C2 | 34%
O=C(Cc1ccc2c(c1)CCO2)N1CCCCC1Cn1cccn1 (stereo not drawn) | -35.5%
CCn1nc(C)c(NC(=O)CCn2ncc3cc(C)ccc32)c1C | 50.7%
CCCn1nnc(NCc2ccccc2OCc2ccc(Cl)cc2)n1 | -36.8%
COCCNC(=O)NC1CCN(c2cnn(C)c2)C1 (stereo not drawn) | 16%
CNc1cc(N2CCCC2CNCc2cccs2)ncn1 (stereo not drawn) | 36.8%

SMILES | INHIBITION
CCc1nnc(C(C)N2CCCN(C(=O)OCC(C)C)CC2)o1 (stereo not drawn) | 36.5%
Cn1cc(C[C@H]2[C@H](O)CCN2Cc2ccc3c(c2)OCO3)cn1 | 22.9%
CCN1CCOCC2(CCCN(C(=O)c3cccc(O)c3)C2)C1 (stereo not drawn) | 26%
CC(=O)N1CCn2c(COCc3csc(C)n3)cnc2C1C (stereo not drawn) | -14.8%
Cc1cn2c(n1)C(CNCc1ccc(C)s1)CCC2 (stereo not drawn) | 51.1%
Cc1noc(C)c1C(=O)NCc1ccc(N2CCOCC2)nc1 | 5.03%
COCC(=O)N1C[C@H]2CNC[C@@]2(C(=O)NCc2cccc3[nH]ccc23)C1 | 13.1%
Nc1nc2c(c(N3CCSCC3)n1)CCN(Cc1ccccn1)CC2 | 66.5%
O=C(CCn1cc(Cl)cn1)N1CCCC(O)(CO)CC1 (stereo not drawn) | -15.6%
CN1CCC(N(CCc2ccccc2)C(=O)c2ccc(C#N)cc2)CC1 | 53.1%
Cc1cc(C(=O)N2C[C@@H](C(=O)O)[C@H](C(C)C)C2)cs1 | 46.1%
CN1CC(=O)N(c2cccc(F)c2)CC12CCN(Cc1ccsc1)C2 (stereo not drawn) | 23.6%
COc1cccc(SCCCn2cnc3c(N)ncnc32)c1 | 52.1%
COc1cc(N2CC[C@@H]3O[C@@H](C(=O)NC(C)C)C[C@@H]32)ncn1 | -4.32%
CN(C)C(=O)CN1CCCCC1c1nc(N)ncc1-c1ccccc1 (stereo not drawn) | 19.3%
O=c1[nH]c(COc2ccc(Cl)cc2)nc2c1CCNC2 | -9.66%
Cc1ccc(-n2cnc(Cl)c2CO)cc1 | 40.9%
CN(Cc1ccsc1)C(=O)c1cc2c([nH]c1=O)CCC2 | -9.6%
CCc1nc(-c2ccnc(N3CCNCC3)n2)no1 | 29.6%
COc1cc(N2CCC3(C2)CN(c2cccnc2)C(=O)CN3C)ncn1 (stereo not drawn) | 30.3%
COCC1c2c(cnn2CC2CCOCC2)CCN1Cc1ccoc1 (stereo not drawn) | 14.4%
